Experimental data published in PubChem BioAssay (NCI).
About 83,000 compounds went through this panel and 20% of them were active in at least one assay; those are over-represented in the sample as a whole.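 The endpoint reported here, percent growth, reads 100 for growth as untreated, 0 for no net growth and -100 for all cells dead.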

Tests used:
Experiment in all cases: NCI-60 one-dose screen, 48 h (100 = growth as untreated, 0 = no growth, -100 = all killed)
Conditions in all cases: 10 µM unless noted; active = growth percent below 10; inactive = the rest
SR leukemia = tested on: SR leukemia
RPMI-8226 leukemia = tested on: RPMI-8226 leukemia
OVCAR-8 ovarian = tested on: OVCAR-8 ovarian
OVCAR-5 ovarian = tested on: OVCAR-5 ovarian
OVCAR-4 ovarian = tested on: OVCAR-4 ovarian
SK-OV-3 ovarian = tested on: SK-OV-3 ovarian
IGROV1 ovarian = tested on: IGROV1 ovarian
OVCAR-3 ovarian = tested on: OVCAR-3 ovarian
HS 578T breast = tested on: HS 578T breast
NCI/ADR-RES ovarian = tested on: NCI/ADR-RES ovarian
MDA-MB-435 melanoma = tested on: MDA-MB-435 melanoma
SW-620 colon = tested on: SW-620 colon
MCF7 breast = tested on: MCF7 breast
HCT-116 colon = tested on: HCT-116 colon
HCC-2998 colon = tested on: HCC-2998 colon
KM12 colon = tested on: KM12 colon
BT-549 breast = tested on: BT-549 breast
T-47D breast = tested on: T-47D breast

Measured: growth

CCCNS(=O)(=O)c1ccc(Cl)cc1
inactive: SR leukemia 98.9% | RPMI-8226 leukemia 99.7% | OVCAR-8 ovarian 104% | OVCAR-5 ovarian 110% | OVCAR-4 ovarian 102% | SK-OV-3 ovarian 99.6% | IGROV1 ovarian 105% | OVCAR-3 ovarian 109% | HS 578T breast 88.1% | NCI/ADR-RES ovarian 101% | MDA-MB-435 melanoma 93.3% | SW-620 colon 96.2% | MCF7 breast 93.3% | HCT-116 colon 103% | HCC-2998 colon 98.9% | KM12 colon 99.6%

CSc1nc2[nH]ncc2c(=O)[nH]1
inactive: SR leukemia 95% | RPMI-8226 leukemia 119% | OVCAR-8 ovarian 106% | OVCAR-5 ovarian 97.7% | OVCAR-4 ovarian 123% | SK-OV-3 ovarian 107% | IGROV1 ovarian 112% | OVCAR-3 ovarian 97.3% | HS 578T breast 92% | NCI/ADR-RES ovarian 99.1% | BT-549 breast 88.9% | MDA-MB-435 melanoma 103% | SW-620 colon 95.4% | MCF7 breast 98.1% | HCT-116 colon 98.1% | HCC-2998 colon 108% | KM12 colon 99.9%

O=C(O)c1ccc([N+](=O)[O-])cc1S(=O)(=O)O
inactive: SR leukemia 110% | RPMI-8226 leukemia 99.5% | OVCAR-8 ovarian 99.5% | OVCAR-5 ovarian 106% | OVCAR-4 ovarian 116% | SK-OV-3 ovarian 103% | IGROV1 ovarian 108% | OVCAR-3 ovarian 99.4% | HS 578T breast 100% | NCI/ADR-RES ovarian 104% | BT-549 breast 108% | MDA-MB-435 melanoma 108% | SW-620 colon 105% | MCF7 breast 104% | HCT-116 colon 95.6% | HCC-2998 colon 97.8% | KM12 colon 104%

C=CCS(C)(=O)=O
inactive: SR leukemia 99.4% | RPMI-8226 leukemia 104% | OVCAR-8 ovarian 95.4% | OVCAR-5 ovarian 101% | OVCAR-4 ovarian 113% | SK-OV-3 ovarian 90.3% | IGROV1 ovarian 112% | OVCAR-3 ovarian 108% | HS 578T breast 89.2% | NCI/ADR-RES ovarian 104% | MDA-MB-435 melanoma 96.7% | SW-620 colon 95.4% | MCF7 breast 96.3% | HCT-116 colon 94% | HCC-2998 colon 108% | KM12 colon 88.3%

CC(=O)Oc1c(Cl)cccc1-c1ccccc1
inactive: SR leukemia 99.9% | RPMI-8226 leukemia 99.3% | OVCAR-8 ovarian 100% | OVCAR-5 ovarian 108% | OVCAR-4 ovarian 110% | SK-OV-3 ovarian 104% | IGROV1 ovarian 102% | OVCAR-3 ovarian 103% | HS 578T breast 90.7% | NCI/ADR-RES ovarian 97.3% | SW-620 colon 96.4% | HCT-116 colon 101% | HCC-2998 colon 102% | KM12 colon 104%

O=C(c1ccccc1O)N1CCCC1
inactive: SR leukemia 99.5% | RPMI-8226 leukemia 94.8% | OVCAR-8 ovarian 99.3% | OVCAR-5 ovarian 98.9% | OVCAR-4 ovarian 109% | SK-OV-3 ovarian 95.8% | IGROV1 ovarian 103% | OVCAR-3 ovarian 110% | HS 578T breast 111% | NCI/ADR-RES ovarian 101% | T-47D breast 95.6% | SW-620 colon 100% | MCF7 breast 90.6% | HCT-116 colon 88.5% | HCC-2998 colon 101% | KM12 colon 107%

C/C(=N\Nc1ccc([N+](=O)[O-])cc1[N+](=O)[O-])c1ccc(Br)cc1
inactive: SR leukemia 84.4% | RPMI-8226 leukemia 93.1% | OVCAR-8 ovarian 96.8% | OVCAR-5 ovarian 123% | OVCAR-4 ovarian 105% | SK-OV-3 ovarian 108% | IGROV1 ovarian 110% | OVCAR-3 ovarian 99.7% | HS 578T breast 104% | NCI/ADR-RES ovarian 106% | MDA-MB-435 melanoma 98.4% | SW-620 colon 101% | MCF7 breast 97.2% | HCT-116 colon 102% | HCC-2998 colon 99.4%

C=C(C)COc1ccc(C(C)(C)C)cc1
inactive: SR leukemia 96.3% | RPMI-8226 leukemia 104% | OVCAR-8 ovarian 95.4% | OVCAR-5 ovarian 106% | OVCAR-4 ovarian 103% | SK-OV-3 ovarian 95.9% | IGROV1 ovarian 112% | OVCAR-3 ovarian 102% | HS 578T breast 90.1% | NCI/ADR-RES ovarian 107% | MDA-MB-435 melanoma 93.4% | SW-620 colon 101% | MCF7 breast 98.5% | HCT-116 colon 96% | HCC-2998 colon 111% | KM12 colon 103%

COc1c(CNC(=O)CCl)cc2[nH]c(C)cc2c1CNC(=O)CCl
inactive: SR leukemia 34.9% | RPMI-8226 leukemia 58.5% | OVCAR-8 ovarian 53% | OVCAR-5 ovarian 96.7% | OVCAR-4 ovarian 45.3% | SK-OV-3 ovarian 70.3% | OVCAR-3 ovarian 30.9% | NCI/ADR-RES ovarian 118% | T-47D breast 59.2% | BT-549 breast 58.9% | MDA-MB-435 melanoma 50.4% | SW-620 colon 55.1% | MCF7 breast 36% | HCT-116 colon 41.7% | KM12 colon 59.2%

C=C1SC(=Nc2c(C)cccc2C)N(c2nc(Cl)nc(Cl)n2)C12CCCCC2
inactive: SR leukemia 81.4% | RPMI-8226 leukemia 99.8% | OVCAR-8 ovarian 98.8% | OVCAR-5 ovarian 118% | OVCAR-4 ovarian 101% | SK-OV-3 ovarian 99% | OVCAR-3 ovarian 101% | HS 578T breast 113% | NCI/ADR-RES ovarian 105% | T-47D breast 101% | BT-549 breast 91.6% | SW-620 colon 112% | MCF7 breast 103% | HCT-116 colon 93.7% | HCC-2998 colon 111%

CCCCCCCCNC(=O)C(C)C
inactive: SR leukemia 102% | RPMI-8226 leukemia 99.1% | OVCAR-8 ovarian 109% | OVCAR-5 ovarian 97.9% | OVCAR-4 ovarian 96.9% | SK-OV-3 ovarian 105% | OVCAR-3 ovarian 109% | HS 578T breast 97.1% | NCI/ADR-RES ovarian 117% | T-47D breast 95.2% | BT-549 breast 107% | MDA-MB-435 melanoma 102% | SW-620 colon 93.4% | MCF7 breast 92% | HCT-116 colon 92.7% | HCC-2998 colon 115% | KM12 colon 102%

O=C(O)CSCC(=O)Nc1cc(C(F)(F)F)ccc1Cl
inactive: SR leukemia 96.1% | RPMI-8226 leukemia 106% | OVCAR-8 ovarian 107% | OVCAR-5 ovarian 104% | OVCAR-4 ovarian 119% | SK-OV-3 ovarian 109% | OVCAR-3 ovarian 113% | HS 578T breast 101% | NCI/ADR-RES ovarian 117% | T-47D breast 102% | MDA-MB-435 melanoma 111% | SW-620 colon 125% | MCF7 breast 102% | HCT-116 colon 107% | HCC-2998 colon 118% | KM12 colon 105%

S=c1nc(-c2ccccn2)c(-c2ccccn2)n[nH]1
inactive: SR leukemia 99.2% | RPMI-8226 leukemia 112% | OVCAR-8 ovarian 103% | OVCAR-5 ovarian 111% | OVCAR-4 ovarian 108% | SK-OV-3 ovarian 112% | OVCAR-3 ovarian 107% | HS 578T breast 105% | NCI/ADR-RES ovarian 102% | T-47D breast 93.9% | BT-549 breast 101% | MDA-MB-435 melanoma 110% | SW-620 colon 106% | MCF7 breast 96.9% | HCT-116 colon 100% | HCC-2998 colon 99.5% | KM12 colon 97.4%

Clc1ncnc2nc[nH]c12
inactive: SR leukemia 102% | RPMI-8226 leukemia 88.8% | OVCAR-8 ovarian 102% | OVCAR-5 ovarian 101% | OVCAR-4 ovarian 103% | OVCAR-3 ovarian 98.1% | HS 578T breast 98% | NCI/ADR-RES ovarian 103% | T-47D breast 90.7% | BT-549 breast 101% | MDA-MB-435 melanoma 106% | SW-620 colon 103% | MCF7 breast 94.9% | HCT-116 colon 102% | HCC-2998 colon 89.6% | KM12 colon 105%

Cc1ccccc1NC(=O)Oc1ccc(Cl)cc1C(=O)c1ccccc1
inactive: SR leukemia 94.2% | RPMI-8226 leukemia 85.6% | OVCAR-8 ovarian 91.4% | OVCAR-5 ovarian 105% | OVCAR-4 ovarian 102% | SK-OV-3 ovarian 95.4% | OVCAR-3 ovarian 95.3% | HS 578T breast 84.3% | NCI/ADR-RES ovarian 97% | T-47D breast 104% | BT-549 breast 92.3% | MDA-MB-435 melanoma 103% | SW-620 colon 98.5% | MCF7 breast 105% | HCT-116 colon 90.2% | HCC-2998 colon 107% | KM12 colon 90.4%

N#Cc1ccc2nc[nH]c2c1
inactive: SR leukemia 106% | RPMI-8226 leukemia 108% | OVCAR-8 ovarian 104% | OVCAR-5 ovarian 108% | OVCAR-4 ovarian 109% | SK-OV-3 ovarian 109% | OVCAR-3 ovarian 102% | HS 578T breast 100% | NCI/ADR-RES ovarian 110% | T-47D breast 107% | MDA-MB-435 melanoma 109% | SW-620 colon 104% | MCF7 breast 96.8% | HCT-116 colon 105% | HCC-2998 colon 110% | KM12 colon 98.5%

CN(C)c1ccc(/C=C/C(=O)c2ccc(NC(N)=O)cc2)cc1
inactive: SR leukemia 61.2% | RPMI-8226 leukemia 63.8% | OVCAR-8 ovarian 94.1% | OVCAR-5 ovarian 99.8% | OVCAR-4 ovarian 94% | SK-OV-3 ovarian 105% | OVCAR-3 ovarian 109% | NCI/ADR-RES ovarian 102% | T-47D breast 82% | BT-549 breast 91.7% | MDA-MB-435 melanoma 93.8% | MCF7 breast 58.4% | HCT-116 colon 75.4% | HCC-2998 colon 105% | KM12 colon 98.5%

O=c1cc(C(F)(F)F)[nH]c(=S)[nH]1
inactive: SR leukemia 91.7% | RPMI-8226 leukemia 111% | OVCAR-8 ovarian 105% | OVCAR-5 ovarian 102% | OVCAR-4 ovarian 107% | SK-OV-3 ovarian 99.9% | OVCAR-3 ovarian 120% | NCI/ADR-RES ovarian 109% | T-47D breast 97.7% | BT-549 breast 122% | MDA-MB-435 melanoma 106% | MCF7 breast 94.9% | HCT-116 colon 112% | HCC-2998 colon 117% | KM12 colon 103%

CCOC(=O)/C(C)=C\c1ccc(OC)c(OC)c1
inactive: SR leukemia 86.5% | RPMI-8226 leukemia 103% | OVCAR-8 ovarian 101% | OVCAR-5 ovarian 99.3% | SK-OV-3 ovarian 103% | IGROV1 ovarian 105% | OVCAR-3 ovarian 103% | HS 578T breast 108% | NCI/ADR-RES ovarian 100% | T-47D breast 90.2% | BT-549 breast 89% | MDA-MB-435 melanoma 102% | SW-620 colon 106% | MCF7 breast 101% | HCT-116 colon 94.2% | HCC-2998 colon 103%

Cc1cccnc1NC1OC(=O)c2ccccc21 (centres undefined)
inactive: SR leukemia 93.8% | RPMI-8226 leukemia 106% | OVCAR-8 ovarian 107% | OVCAR-5 ovarian 106% | OVCAR-4 ovarian 117% | SK-OV-3 ovarian 94.6% | OVCAR-3 ovarian 107% | HS 578T breast 138% | NCI/ADR-RES ovarian 103% | T-47D breast 94.2% | BT-549 breast 97.6% | MDA-MB-435 melanoma 103% | SW-620 colon 106% | MCF7 breast 102% | HCT-116 colon 90.8% | HCC-2998 colon 106% | KM12 colon 105%
